In PubChem BioAssay (Tox21) one finds outcome and Potency data, which are given here for 9 molecules.

The structures appear in SMILES notation. Unmarked numbers belong to inactive results. Records with an inconclusive call do not appear. Calls of active or inactive are those of the source. Unless noted, the call rests on the fitted dose curve; in most records, active means well fitted curve in the direction sought with a large enough effect in the repeat runs; inconclusive means weak or mixed curves; inactive means no such curve, though single readings can be large; an effect the other way counts as inactive or inconclusive.

Assay [1] can be described thus: qHTS assay to identify small molecule antagonists of the glucocorticoid receptor (GR) signaling pathway - cell viability counter screen (AID 720693). Further: nearly all actives have a fitted effect of over 55% in size.
The nature of assay [2]: qHTS assay for identifying genotoxic compounds that show differential cytotoxicity against isogenic chicken DT40 cell lines with known DNA damage response pathways - wild type cell line (AID 743012). Further: nearly all actives have a fitted effect of over 60% in size. Further: potency means the concentration at half of the fitted maximal effect. A digest of the protocol:
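Using parental DT40 (300 cells/well), compounds delivered in DMSO incubate 40 h at 37 C/5% CO2. CellTiter-Glo reagent then stands 30 min at room temperature, and luminescence gives cell viability.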
For orientation: In qHTS, concentration-response curves come from the screen itself.

Assay [3] can be described thus: qHTS assay for identifying genotoxic compounds that show differential cytotoxicity against isogenic chicken DT40 cell lines with known DNA damage response pathways - Rev3 mutant cell line (AID 743014). Further: nearly all actives have a fitted effect of over 55% in size. Further: potency means the concentration at half of the fitted maximal effect.
Assay [4] in a line: qHTS assay for identifying genotoxic compounds that show differential cytotoxicity against isogenic chicken DT40 cell lines with known DNA damage response pathways - Rad54/Ku70 mutant cell line (AID 743015). Further: nearly all actives have a fitted effect of over 60% in size. Further: potency means the concentration at half of the fitted maximal effect.
Assay [5] is described as follows: qHTS assay to identify small molecule antagonists of the androgen receptor (AR) signaling pathway - cell viability counter screen (AID 743033; further: nearly all actives have a fitted effect of over 45% in size).
Assay [6] addresses Androgen receptor (Homo sapiens) (UniProt P10275). Put plainly: qHTS assay to identify small molecule agonists of the androgen receptor (AR) signaling pathway (AID 743036; active means well fitted activation curve with a large enough effect in the signal ratio in the repeat runs, with a control signal flat, not every such curve was filed as active; the % refers to the signal ratio). In outline: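 Fluorescence from a beta-lactamase FRET substrate served as read-out in AR-UAS-bla GripTite HEK293 cells. Cells were treated with DMSO-dissolved compounds for 16 h at 37C, then with LiveBLAzer B/G substrate for 2 h at room temperature.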

For assay [7] the target is unchanged. Description: qHTS assay to identify small molecule agonists of the androgen receptor (AR) signaling pathway using the MDA cell line (AID 743040; further: nearly all actives have a fitted effect of over 20% in size). In outline: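 MDA-kb2 breast carcinoma cells carrying MMTV-luciferase (responsive to AR and GR), plated 5 h then treated 16 h with compounds at 37C, 0% CO2. Read-out was ONE-Glo luminescence after 30 min at room temperature.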

Assay [8] is described as follows: qHTS assay to identify small molecule antagonists of the androgen receptor (AR) signaling pathway using the MDA cell line - cell viability counter screen (AID 743041; further: nearly all actives have a fitted effect of over 45% in size). In outline: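 MDA-kb2 AR-luc cells (MMTV-luciferase, AR/GR responsive) treated with compounds plus R1881 agonist for 16 h at 37C. CellTiter-Fluor added at 15.5 h; fluorescence read after 30 min in the same wells.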

Assay [9] has as its target Androgen receptor (Homo sapiens) (UniProt P10275). Put plainly: qHTS assay to identify small molecule antagonists of the androgen receptor (AR) signaling pathway using the MDA cell line (AID 743042; further: nearly all actives have a fitted effect of over 55% in size). A digest of the protocol:
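MDA-kb2 breast carcinoma cells carrying MMTV-luciferase (AR/GR responsive) were co-treated with compounds and the agonist R1881 for 16 h at 37C. Inhibition read as ONE-Glo luminescence; CellTiter-Fluor fluorescence measured in parallel for cytotoxicity.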

Assay [10] can be described thus: qHTS assay to identify small molecule antagonists of the thyroid receptor (TR) signaling pathway - cell viability counter screen (AID 743064). Further: nearly all actives have a fitted effect of over 50% in size. A digest of the protocol: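 Fluorescence from CellTiter-Fluor, added after 23.5 h exposure at 37 °C, reported viability of GH3.TRE-Luc cells co-treated with compound and 1 nM T3. Measured in the same wells as the luciferase TR readout.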

Assay [11] is described as follows: qHTS assay to identify small molecule antagonists of the thyroid receptor (TR) signaling pathway (AID 743065). Further: series mostly up to about 70 µM; nearly all actives have a fitted effect of over 55% in size. A digest of the protocol:
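GH3.TRE-Luc rat pituitary cells (two TREs driving luciferase) were dosed with compound, then stimulated with 1 nM T3 (final) for 23.5 h at 37 C. ONE-Glo luminescence was the read-out, with CellTiter-Fluor fluorescence as the cytotoxicity counter-screen.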

The test system of assay [12] is thyroid hormone receptor (rat, GH3 cells). Description: qHTS assay to identify small molecule agonists of the thyroid receptor (TR) signaling pathway (AID 743066; calls by dose curve).
A short description of assay [13]: qHTS assay to identify small molecule antagonists of the estrogen receptor alpha (ER-alpha) signaling pathway - cell viability counter screen (AID 743074; calls by dose curve;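 further: HEK293 cells carrying ER-alpha-UAS-bla reporter stimulated with 17beta-estradiol; nearly all actives have a fitted effect of over 45% in size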).
For assay [14], the target named is Estrogen receptor (Homo sapiens) (UniProt P03372). Put plainly: qHTS assay to identify small molecule agonists of the estrogen receptor alpha (ER-alpha) signaling pathway (AID 743075; calls by dose curve).
Chain of Estrogen receptor (Homo sapiens) (P03372 whole entry, looked up): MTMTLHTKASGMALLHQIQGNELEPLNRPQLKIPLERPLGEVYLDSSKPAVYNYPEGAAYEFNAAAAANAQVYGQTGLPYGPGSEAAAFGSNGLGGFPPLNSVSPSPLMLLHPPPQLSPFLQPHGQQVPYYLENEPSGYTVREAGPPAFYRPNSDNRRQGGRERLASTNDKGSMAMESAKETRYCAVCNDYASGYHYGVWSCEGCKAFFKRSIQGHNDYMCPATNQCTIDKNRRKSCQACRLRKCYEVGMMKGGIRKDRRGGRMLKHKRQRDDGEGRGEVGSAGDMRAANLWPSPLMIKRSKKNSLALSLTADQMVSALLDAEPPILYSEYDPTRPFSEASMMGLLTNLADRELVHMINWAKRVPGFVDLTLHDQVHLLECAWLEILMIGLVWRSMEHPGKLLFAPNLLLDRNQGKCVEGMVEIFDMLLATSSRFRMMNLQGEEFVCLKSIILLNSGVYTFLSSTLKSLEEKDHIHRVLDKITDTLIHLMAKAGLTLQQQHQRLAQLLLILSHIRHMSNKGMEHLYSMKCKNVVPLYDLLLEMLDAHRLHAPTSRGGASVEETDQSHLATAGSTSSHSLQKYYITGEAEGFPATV
The target is the same in assay [15]. Put plainly: qHTS assay to identify small molecule agonists of the estrogen receptor alpha (ER-alpha) signaling pathway using the BG1 cell line (AID 743079). Further: nearly all actives have a fitted effect of over 20% in size.
Assay [16] can be described thus: qHTS assay to identify small molecule antagonists of the estrogen receptor alpha (ER-alpha) signaling pathway using the BG1 cell line (AID 743080; calls by dose curve;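 further: BG1 cells stimulated with 17beta-estradiol alongside compound; series mostly up to about 70 µM; nearly all actives have a fitted effect of over 25% in size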). In outline: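 Endogenous full-length ER-alpha in BG1-Luc-4E2 cells drives a stably integrated 4×ERE luciferase gene; compounds were tested against 17beta-estradiol over 21.5 h, with luminescence and multiplexed viability fluorescence recorded.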

Assay [17] is described as follows: qHTS assay to identify small molecule antagonists of the estrogen receptor alpha (ER-alpha) signaling pathway using the BG1 cell line - cell viability counter screen (AID 743081).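 Further: compound given together with 17beta-estradiol as the ER stimulus; series mostly up to about 70 µM; nearly all actives have a fitted effect of over 45% in size.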
Another assay deals with Aromatase (Homo sapiens) (UniProt P11511). Description: qHTS assay to identify aromatase inhibitors (AID 743083).
Chain of Aromatase (Homo sapiens) (P11511 whole entry, looked up): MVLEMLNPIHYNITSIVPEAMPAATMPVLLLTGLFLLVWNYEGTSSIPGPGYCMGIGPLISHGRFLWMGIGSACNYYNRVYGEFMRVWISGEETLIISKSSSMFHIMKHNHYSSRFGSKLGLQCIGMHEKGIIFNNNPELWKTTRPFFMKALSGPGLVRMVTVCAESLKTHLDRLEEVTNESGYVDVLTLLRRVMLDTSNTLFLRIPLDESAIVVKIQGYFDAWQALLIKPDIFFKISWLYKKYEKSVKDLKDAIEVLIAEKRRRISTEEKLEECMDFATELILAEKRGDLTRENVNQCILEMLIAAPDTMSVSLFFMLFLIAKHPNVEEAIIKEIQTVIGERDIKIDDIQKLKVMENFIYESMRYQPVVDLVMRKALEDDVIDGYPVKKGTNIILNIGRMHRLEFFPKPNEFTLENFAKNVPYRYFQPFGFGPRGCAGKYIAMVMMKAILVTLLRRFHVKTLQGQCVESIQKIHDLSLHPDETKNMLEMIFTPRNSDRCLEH
Assay [18] is described as follows: qHTS assay to identify aromatase inhibitors - cell viability counter screen (AID 743084).
Assay [19] has as its target Estrogen receptor (Homo sapiens) (UniProt P03372). Put plainly: qHTS assay to identify small molecule antagonists of the estrogen receptor alpha (ER-alpha) signaling pathway (AID 743069; active means well fitted curve in the direction sought with a large enough effect in the signal ratio in the repeat runs, not every such curve was filed as active; the % refers to the signal ratio). In outline:
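HEK293 ER-alpha-UAS-bla GripTite cells, held overnight in 2% charcoal-stripped FBS, 5,000 cells/well, preincubated 4 h, then compound plus 17beta-estradiol for 18 h at 37C. Beta-lactamase read by LiveBLAzer B/G FRET substrate, 2 h at room temperature.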

Chain of Androgen receptor (Homo sapiens) (P10275 whole entry, looked up): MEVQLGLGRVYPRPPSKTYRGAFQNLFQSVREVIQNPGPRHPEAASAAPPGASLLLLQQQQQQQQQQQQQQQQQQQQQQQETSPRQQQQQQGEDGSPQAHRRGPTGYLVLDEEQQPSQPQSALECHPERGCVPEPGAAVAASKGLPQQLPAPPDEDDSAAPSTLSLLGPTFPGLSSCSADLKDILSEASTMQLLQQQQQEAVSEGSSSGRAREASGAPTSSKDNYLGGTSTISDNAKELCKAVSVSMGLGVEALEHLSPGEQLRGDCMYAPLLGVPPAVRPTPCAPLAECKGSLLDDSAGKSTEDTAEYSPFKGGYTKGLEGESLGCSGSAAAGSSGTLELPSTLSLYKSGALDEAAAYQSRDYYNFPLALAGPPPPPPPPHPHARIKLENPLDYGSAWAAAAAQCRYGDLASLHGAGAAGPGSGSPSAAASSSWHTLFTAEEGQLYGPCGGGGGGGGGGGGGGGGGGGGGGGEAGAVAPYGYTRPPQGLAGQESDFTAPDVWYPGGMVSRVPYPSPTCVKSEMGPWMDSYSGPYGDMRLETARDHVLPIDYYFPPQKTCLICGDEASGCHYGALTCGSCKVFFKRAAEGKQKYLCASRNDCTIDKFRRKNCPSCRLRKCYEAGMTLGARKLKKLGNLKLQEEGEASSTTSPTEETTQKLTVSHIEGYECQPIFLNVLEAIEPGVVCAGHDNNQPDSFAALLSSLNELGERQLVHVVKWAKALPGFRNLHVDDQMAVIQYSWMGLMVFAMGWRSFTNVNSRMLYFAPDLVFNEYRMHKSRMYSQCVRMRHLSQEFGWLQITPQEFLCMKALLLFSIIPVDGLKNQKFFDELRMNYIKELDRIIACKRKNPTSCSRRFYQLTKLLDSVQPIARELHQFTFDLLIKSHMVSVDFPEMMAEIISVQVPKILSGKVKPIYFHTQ

With `CCCCCCCCCOC(=O)c1ccccc1C(=O)OCCCCCCCCC`, the molecule was classed as inactive in [1], in assay [5], in assay [6], in assay [9], in assay [12] and in assay [13]. The molecule was classed as inactive (in assay [16]; with Aromatase (Homo sapiens)). For the same molecule, the Potency result in assay [2], in assay [3], in assay [4], in assay [7], in assay [8] and in assay [10] was “inactive” each time. Besides, the Potency entry in assay [11], in assay [14], in assay [15], in assay [17] and in assay [18] was “inactive” in each case.

Turning to `CC12CCC(C1)C(C)(C)C2O` (centres undefined), the outcome (in assay [1]; in assay [5]; in assay [12]; in assay [13]; in assay [16]; with Aromatase (Homo sapiens)) was inactive. Besides, the Potency entry in [2], in [3], in assay [4], in assay [8], in assay [10] and in assay [11] was “inactive” throughout. For the same molecule, the Potency result in assay [14], in assay [15], in assay [17] and in [18] was “inactive” in each case.

Consider `O=C(O)CSCC(=O)NC1CCSC1=O` (centres undefined), for which the molecule was called inactive in assay [1], in assay [5], in assay [6], in [9], in [12] and in [13]. Also, the result with Aromatase (Homo sapiens) was inactive. The Potency entry in [2], in [3], in [4], in assay [7], in assay [8] and in [10] was “inactive” each time. Moreover, the Potency result in [17] and in assay [18] was “inactive” throughout.

With `COC(=O)/C=C\C(=O)O`, the molecule was called inactive (in [1]; in assay [5]; in assay [12]; in [13]; in assay [16]; in the assay with Aromatase (Homo sapiens)). Further, the Potency result in assay [2], in assay [3], in assay [4], in assay [8], in [10] and in [11] was “inactive” each time. Further, the Potency result in [14], in assay [15], in assay [17] and in [18] was “inactive” in each case.

With `CN1C[C@@H]2C[C@H]1CN2c1cc2c(cc1F)c(=O)c(C(=O)O)cn2C1CC1`, the result (in assay [1]; in assay [5]; in [12]; in [13]; in assay [16]; with Aromatase (Homo sapiens)) was inactive. Further, the results for the Potency in assay [2], in assay [3] and in assay [4] were 7.5 µM (active), 9.44 µM (active) and 11.9 µM (active), respectively. Also, the Potency entry in assay [8], in assay [10], in assay [11], in assay [14], in [15] and in assay [17] was “inactive” each time. In assay [18], the Potency result was “inactive”.

For `C=CCCCCCCCCC(=O)OCCCC`, the outcome (in assay [1]; in assay [5]; in assay [12]; in assay [13]; in [16]; in the assay with Aromatase (Homo sapiens)) was inactive. For the same molecule, the Potency entry in assay [2], in [3], in assay [4], in assay [8], in [10] and in assay [11] was “inactive” in each case. Also, the Potency result in assay [14], in [15], in [17] and in [18] was “inactive” each time.

Regarding `CC(C)CO`, the result in assay [1], in assay [5], in assay [12], in assay [19], in assay [13] and in [16] was inactive. The result with Aromatase (Homo sapiens) was inactive. Also, the Potency result in [2], in assay [3], in [4], in [8], in assay [10] and in [11] was “inactive” each time. Also, the Potency result in assay [14], in assay [15] and in [17] was “inactive” in each case.

Regarding `C/C=C(\C)C(C)=O`, the molecule was classed as inactive in [1], in assay [5], in assay [6], in assay [9], in assay [19] and in assay [13]. Moreover, the result (in assay [16]; with Aromatase (Homo sapiens)) was inactive. Moreover, the Potency entry in [2], in assay [3], in [4], in [7], in assay [8] and in [10] was “inactive” each time. Moreover, the Potency result in assay [14], in [15], in assay [17] and in assay [18] was “inactive” in each case.

`CCCCCCCCCCCCCCCCCCOCCO`: the result in assay [1], in [5], in [12], in assay [19], in assay [13] and in [16] was inactive. In addition, the molecule was classed as inactive with Aromatase (Homo sapiens). Also, the Potency entry in assay [2], in [3], in [4], in assay [8], in assay [10] and in assay [11] was “inactive” throughout. Also, the Potency result in assay [14], in assay [15], in assay [17] and in [18] was “inactive” in each case.
